Bioassay records: PubChem BioAssay, several laboratories
Exocytosis inh – blocks lytic granule exocytosis. TALL-104 LAMP-1 surface exposure, flow cytometry; cells stimulated with thapsigargin and PMA. 360,000 tested, 0.66% active. inhibition, % at 10 µM;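 active means inhibition above about 55%, limit read from the data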
PP1 counter – counter-screen for PP5 inhibitors: inhibitors of human PP1-alpha | P62136 | purified PP1alpha, OMFP fluorescence | inhibition, % at 6.7 µM | 320,000 tested, 0.9% active | AID 2235;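 active means inhibition above the mean inhibition of all tested compounds plus 3 SD, computed separately for each screening campaign, cut at about 15% in these data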
Beta2AR agonist – activates human beta-2 adrenergic receptor causing internalization; P07550; Am2.2-beta2AR cells, FAP receptor internalization, flow cytometry; response, % (no concentration beside the values); 340,000 tested, 0.43% active; AID 504454;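 active means response above a set limit, near 3 SD of response in nonfluorescent compounds, cut at about 42% in these data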
NadD block – blocks S. aureus nicotinate mononucleotide adenylyltransferase. AID 602399. 360,000 tested, 0.78% active. purified NadD enzyme, colorimetric absorbance read-out. inhibition, % at 20 µM; in the data active means inhibition above about 26%
GRK2 aptamer HTS – inhibitors of human GRK2 displacing RNA aptamer; AID 488847; bead flow cytometry, FAM-aptamer displacement from GRK2; 330,000 tested, 0.59% active; P25098; inhibition of aptamer binding, % at 10 µM;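 active means inhibition of aptamer binding above 40%, roughly 3 SD of noise, on plates passing a quality check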;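 further: median bead fluorescence of bound FAM aptamer so fluorescent compounds give negative values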
Target sequence (P25098 whole entry, looked up): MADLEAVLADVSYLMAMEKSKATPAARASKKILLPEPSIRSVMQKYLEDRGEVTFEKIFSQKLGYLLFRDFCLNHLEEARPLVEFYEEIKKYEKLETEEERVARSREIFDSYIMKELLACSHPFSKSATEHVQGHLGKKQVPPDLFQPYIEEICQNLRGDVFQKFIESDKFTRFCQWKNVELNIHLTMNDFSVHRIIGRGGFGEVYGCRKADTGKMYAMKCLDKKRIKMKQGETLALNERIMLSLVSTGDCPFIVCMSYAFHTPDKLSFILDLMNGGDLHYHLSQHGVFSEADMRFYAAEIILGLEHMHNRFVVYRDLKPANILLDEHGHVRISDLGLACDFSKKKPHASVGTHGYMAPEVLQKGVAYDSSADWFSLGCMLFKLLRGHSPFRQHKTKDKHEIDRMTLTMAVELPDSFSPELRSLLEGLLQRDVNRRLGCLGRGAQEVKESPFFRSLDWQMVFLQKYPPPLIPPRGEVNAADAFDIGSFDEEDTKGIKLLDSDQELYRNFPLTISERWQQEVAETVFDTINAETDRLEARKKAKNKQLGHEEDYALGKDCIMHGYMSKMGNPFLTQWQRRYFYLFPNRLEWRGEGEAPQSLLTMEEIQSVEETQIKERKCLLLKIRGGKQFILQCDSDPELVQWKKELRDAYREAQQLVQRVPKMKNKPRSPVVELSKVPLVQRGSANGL
PP1 inh confirm – human PP1 phosphatase inhibition, confirmation; 1,900 tested, 52% active; AID 2358; inhibition, % at 6.7 µM; shares compounds with PP1 counter; purified PP1alpha, OMFP substrate fluorescence;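 active means mean PP1 inhibition above a set limit taken from the earlier primary screen, cut at about 15% in these data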
PP5 counter – counter-screen for PP1 inhibitors: human PP5 phosphatase inhibition. shares compounds with PP1 counter. purified PP5c, OMFP fluorescence. inhibition, % at 6.7 µM. 1,900 tested, 4% active;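 active means mean PP5 inhibition over triplicate wells above about 9.5% taken from the earlier PP1 screen, limit read from the data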
Of the large screens only hits and unclear results are named; the others gave an inactive call (follow-up assays come after a bar, where shown); ! = not active in a repeat. Shown are actives, neighbours in structure and some others; about 2.9% of the full set was active somewhere.

C=CCOC(=O)C1=C(C)NC(SCC(=O)Nc2nccs2)=C(C#N)C1c1ccc(Cl)cc1 (configuration not stated)	PP1 counter 23 | PP1 inh confirm inactive | PP5 counter inactive
COc1ccc(NC(=O)C2C3CCC(O3)C2C(=O)O)c(C)c1 (configuration not stated)	PP1 counter 62 | PP1 inh confirm inactive | PP5 counter 27
CCOC(=O)N(C)S(=O)(=O)c1ccccc1[N+](=O)[O-]	none
COc1ccc(CCNc2ccc(C(CC(N)=O)NC(=O)c3ccc(Br)cc3)cc2[N+](=O)[O-])cc1 (configuration not stated)	PP1 counter 18 | PP1 inh confirm 25 | PP5 counter inactive
CCOC(=O)C1=NNC2(c3ccc(C)cc3)C(=O)N(c3ccc(Cl)cc3)C(=O)C12 (configuration not stated)	none
CCCCCN(C(=O)CCC(=O)OCC(=O)c1ccc(C(C)CC)cc1)c1c(N)n(CCCC)c(=O)[nH]c1=O (configuration not stated)	PP1 counter 29.1 | PP1 inh confirm inactive | PP5 counter inactive
O=C(Nc1nnc(C2CC2)o1)c1ccc(S(=O)(=O)N2CCCc3ccccc32)cc1	PP1 counter 33.4 | PP1 inh confirm 31.5 | PP5 counter inactive
Cc1ccc2c(COC(=O)C3CSC4(C)CCC(=O)N34)cc(=O)oc2c1C (configuration not stated)	none (no result: PP1 counter)
COc1ccccc1N1Cc2ccccc2C1	PP1 counter 18 | PP1 inh confirm 24 | PP5 counter inactive
COc1ccc(C[C@H]2CN3C(=NC[C@@H]3Cc3ccccc3)N2CCNC(=O)c2ccc(C)c(Br)c2)cc1	PP1 counter 21.5 | PP1 inh confirm inactive | PP5 counter inactive
O=C(c1cc(-c2ccc(Cl)cc2)n(-c2ccc(Cl)cc2)n1)N1CCOCC1	none
O=S(=O)(c1cccs1)N1CCN(Cc2cccc(F)c2)CC1	PP1 counter 27 | PP1 inh confirm inactive | PP5 counter inactive
COc1cccc(/C=N/NC(=O)CN(C)S(=O)(=O)c2ccccc2)c1OC	none
O=C(O)CCCN1C(=O)/C(=C\c2ccccc2OCc2ccccc2)SC1=S	PP1 counter 19 | PP1 inh confirm inactive | PP5 counter inactive
O=C(O)c1cc(-c2ccccc2)n(-c2ccc(F)cc2)n1	PP1 counter 28.9 | PP1 inh confirm 17.5 | PP5 counter inactive
Cc1nnc(NC(=O)c2ccc(S(=O)(=O)N3CC(C)CC(C)C3)cc2)o1 (configuration not stated)	PP1 counter 22 | PP1 inh confirm inactive | PP5 counter inactive
Cc1ccccc1OCCCN1C(=O)C(=O)c2cccc(C)c21	PP1 counter 21.5 | PP1 inh confirm inactive | PP5 counter inactive
CCN(Cc1cc2ccccc2[nH]c1=O)S(=O)(=O)c1ccccc1	none
O=C(NCc1ccccc1Br)c1ccco1	none
Oc1cccc2ccc(/C=C/c3cccs3)nc12	PP1 counter 24.2 | PP1 inh confirm 18.7 | PP5 counter inactive
CN[C@@H](CO)C(=O)NC[C@H]1O[C@@H](n2cnc3c(=O)[nH]c(N)nc32)[C@H](O)[C@@H]1O	none (no result: PP1 counter, Beta2AR agonist, GRK2 aptamer HTS)
Cc1ccc2c(Cl)c(Cc3ccccc3)c(=S)[nH]c2n1	none (no result: PP1 counter, GRK2 aptamer HTS)
CCOC(=O)C1=C(C)n2c(s/c(=C/c3cccc([N+](=O)[O-])c3)c2=O)=NC1c1ccc(O)c(OC)c1 (configuration not stated)	none
O=C(NCC1OCCCN1S(=O)(=O)c1cc(F)ccc1F)C(=O)NC1CCCCC1 (configuration not stated)	none
COc1cccc(-c2cnc3c(NC(C)=O)cc(-c4ccc(OC)c(OC)c4)cn23)c1	none (no result: PP1 counter, Beta2AR agonist, GRK2 aptamer HTS)
CCN1CCN(CC(=O)N2N=C(c3cccs3)CC2c2ccc(OC)cc2)C(=O)C1=O (configuration not stated)	none
Cc1ccccc1Nc1nc(NCc2ccco2)c2ccccc2n1	Exocytosis inh 82, PP1 counter 25 | PP1 inh confirm inactive | PP5 counter inactive
Cc1ccc(/C(O)=C2/C(=O)C(=O)N(c3ccccn3)C2c2cccc([N+](=O)[O-])c2)cc1 (configuration not stated)	PP1 counter 18 | PP1 inh confirm inactive | PP5 counter inactive
NC(=O)CC(NC(=O)Cc1ccc(Br)cc1)c1ccc(NCCc2ccc(F)cc2)c([N+](=O)[O-])c1 (configuration not stated)	PP1 counter 18 | PP1 inh confirm 25 | PP5 counter inactive
Cc1ccc(CN(C(=O)c2ccc([N+](=O)[O-])cc2)C2CCS(=O)(=O)C2)o1 (configuration not stated)	none
CCn1nc(NS(=O)(=O)c2ccc(NC(C)=O)cc2)c2cc3cccc(C)c3nc21	none
CCCCN(C)Cc1c(C)[nH]c2ccc(C)cc2c1=O	none
COc1ccc(-c2cc3c(o2)CCCC3OCCN2CCOCC2)cc1 (configuration not stated)	none (no result: PP1 counter, Beta2AR agonist, GRK2 aptamer HTS)
CC(/C=C1\SC(=S)N(c2ccc(C(=O)O)cc2)C1=O)=C\c1ccccc1	PP1 counter 44 | PP1 inh confirm 31 | PP5 counter inactive
C/C(=N/O)c1ccccn1	PP1 counter 36 | PP1 inh confirm inactive | PP5 counter inactive
N#Cc1ccccc1CSc1ccccn1	none
O=C(O)C1C2CCC(O2)C1C(=O)NCc1ccccc1Br (configuration not stated)	PP1 counter 17 | PP1 inh confirm inactive | PP5 counter 17
NC(=O)CC(NC(=O)c1ccc(Br)cc1)c1ccc(NCc2ccc(F)cc2)c([N+](=O)[O-])c1 (configuration not stated)	PP1 counter 19 | PP1 inh confirm 26 | PP5 counter inactive
Cc1cc(C)n(-c2nc(SCC(=O)O)c3c4c(sc3n2)COC(C)(C)C4)n1	none
CCCCC(=O)Nc1ccc(C(=O)NNC(=S)NC(=O)c2ccco2)cc1	none
Cc1ccc(NC2c3ncccc3C(=O)N2Cc2ccco2)c(C)c1 (configuration not stated)	none
COC(=O)C1=C(C)N(Cc2ccccc2)C(=NCc2cccc(C(F)(F)F)c2)N[C@H]1c1cccc(F)c1	PP1 counter 18 (no result: GRK2 aptamer HTS) | PP1 inh confirm inactive | PP5 counter inactive
Cc1cc(Br)ccc1NC(=O)C1C2CCC(O2)C1C(=O)O (configuration not stated)	PP1 counter 55 | PP1 inh confirm inactive | PP5 counter 16
O=c1cc(-c2ccc(F)cc2)[nH][nH]1	none
N[C@@H](Cc1cc(I)c(Oc2ccc(O)c(I)c2)c(I)c1)C(=O)O	PP1 counter 28!, NadD block 58! | PP1 inh confirm inactive | PP5 counter inactive
CC1=C(C(=O)OCc2ccc(C)cc2)C(c2ccc(O)c([N+](=O)[O-])c2)NC(=O)N1 (configuration not stated)	none
COc1ccc(CCNc2nc(-c3ccccn3)cs2)cc1OC	PP1 counter 47 | PP1 inh confirm 41 | PP5 counter inactive
CCc1ccc2c(c1)C(NC(C)=O)C(=O)N2CCN1CCOCC1 (configuration not stated)	PP1 counter 41 | PP1 inh confirm 36 | PP5 counter inactive
O=[N+]([O-])c1cc(CN2CCN(c3cccc(C(F)(F)F)c3)CC2)c2cccnc2c1O	PP1 counter 17.6 (no result: Exocytosis inh, NadD block) | PP1 inh confirm 23.8 | PP5 counter inactive
